This excerpt belongs to a sample that is enriched for hits.
CHX counter: affects cycloheximide protein synthesis inhibition readout, counter-screen | AID 2314 | max response, % | cell reporter, cycloheximide protein synthesis inhibition counterscreen | 300,000 tested, 12% active; in the data active = max response mostly above about 13%, no sharp cut-off; inactive = mostly below about 14%; also: read at 38.3 µM for the half of the compounds with a filed dose; 0% is about no effect
Shiga inhibitor: blocks Shiga toxin action in Vero cells; 290,000 tested, 9.2% active; inhibition, % at 38.7 µM; AID 2315; Vero cells, Shiga toxin protein synthesis inhibition reporter; in the data active = inhibition mostly above about 28%, no sharp cut-off; inactive = mostly below about 43%; also: 0% is about no effect
TbPYK inhibitor: blocks Trypanosoma brucei pyruvate kinase; Q57TT1; Potency, µM (titrated, usually from 76.8 µM), inactives show at the highest dose activity, negative = inhibition, most hits filed as inhibitors; 410,000 tested, 0.12% active; TbPYK enzyme, Kinase-Glo Plus ATP luminescence, 45 min; also: potency is read from the fitted curve at half-maximal effect; % is scaled to controls: 0 for no effect and ±100 for the full control effect; nearly all actives have a fitted effect of over 50% in size
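ADP (130 uM final) triggers the TbPYK reaction after compound addition; incubation is 45 min at room temperature. Kinase-Glo Plus is then added and luminescence imaged. Normalized data are fitted to concentration-effect curves.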
RE007 growth inh: less growth of the S. pombe RE007 Vpr strain; S. pombe RE007 Vpr strain, BacTiter-Glo ATP luminescence, 24 h; Potency, µM (titrated, usually from 92.2 µM), for the others: at the top dose activity change, negative = less growth, usual class: inhibitors; 360,000 tested, 0.21% active; AID 651644; active = well fitted falling curve with a large enough effect; inconclusive = small, poorly fitted or top-dose-only effect; inactive = no such curve, though single readings can be large or run the other way; also: potency is read from the fitted curve at half-maximal effect; % is scaled to controls: 0 for no effect and ±100 for the full control effect; nearly all actives have a fitted effect of over 50% in size
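Fission yeast RE007 carrying one integrated HIV-1 vpr copy, seeded at OD 0.01 in PMG+AL medium with 23 nL pinned compound. Grown 24 h at 30 degrees; viability read by BacTiter-Glo luminescence after 5 min.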
LmPK inh: blocks Leishmania mexicana pyruvate kinase activity; Q27686; purified LmPK, Kinase-Glo ATP luminescence, 1 h; Potency, µM (doses to about 57.5 µM), inactives show at the top dose activity change, negative = inhibition, actives largely listed as inhibitors; 290,000 tested, 0.37% active; also: potency is read from the fitted curve at half-maximal effect; % is scaled to controls: 0 for no effect and ±100 for the full control effect
Target sequence (Q27686 whole entry, looked up): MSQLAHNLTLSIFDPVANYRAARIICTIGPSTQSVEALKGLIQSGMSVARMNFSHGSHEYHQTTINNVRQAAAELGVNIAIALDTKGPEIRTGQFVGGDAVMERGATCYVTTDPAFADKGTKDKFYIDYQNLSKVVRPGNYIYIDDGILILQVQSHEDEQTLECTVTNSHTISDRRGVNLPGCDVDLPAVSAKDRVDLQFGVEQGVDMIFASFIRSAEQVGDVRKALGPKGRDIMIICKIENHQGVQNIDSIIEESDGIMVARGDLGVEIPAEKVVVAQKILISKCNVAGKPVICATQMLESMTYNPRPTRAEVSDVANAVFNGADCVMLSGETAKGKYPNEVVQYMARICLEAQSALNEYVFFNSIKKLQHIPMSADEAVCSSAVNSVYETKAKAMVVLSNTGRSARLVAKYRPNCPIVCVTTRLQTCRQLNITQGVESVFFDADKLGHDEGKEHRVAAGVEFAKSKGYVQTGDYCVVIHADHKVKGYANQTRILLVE
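In 50 mM imidazole pH 7.2 with 7 mM MgCl2, LmPK (0.1 nM) turned over PEP (0.5 mM) and ADP (0.1 mM) for 1 h at room temperature. Luciferase read-out of ATP.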
Giardia FBPA inh: blocks Giardia fructose-bisphosphate aldolase activity; A8B2U2; purified Giardia FBPA; Potency, µM (titrated, usually from 59.6 µM), for inactives: at the highest dose activity, negative = inhibition, usual class: inhibitors; 290,000 tested, 0.71% active; AID 2451; also: potency is read from the fitted curve at half-maximal effect; % is scaled to controls: 0 for no effect and ±100 for the full control effect; nearly all actives have a fitted effect of over 55% in size
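40 nM FBPA preincubated 10 min at RT with compound (up to 57.5 uM final), then substrate plus GAPDH/TPI/NAD/arsenate coupling and diaphorase/resazurin added. Fluorescence read after 20 min at RT, 525/598 nm.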
The depositor's hits bear a star; ? = inconclusive; · = no result shown; [ ] = another dose, or the depositor's remark. Unless noted, calls follow the shape of the dose curve; as a rule, active = well fitted curve in the direction sought with a large enough effect; inconclusive = small, poorly fitted or top-dose-only effect, or another doubt; inactive = no such curve, though single readings can be large; an effect the other way counts as inactive or inconclusive.

SMILES	CHX counter	Shiga inhibitor	TbPYK inhibitor	RE007 growth inh	LmPK inh	Giardia FBPA inh
CCn1cc(C(=O)N2CCN(c3cc(Cl)ccc3C)CC2)c(=O)c2cc(S(=O)(=O)N3CCOCC3)ccc21	·	·	-11%	·	·	·
CCCN(Cc1ccccc1)C(=S)Nc1ccc(OCC)cc1	19*	25	0%	3%	5%	0%
c1ccc(COc2ccc(-c3csnn3)cc2)cc1	60*	60*	-7%	14%	-17%	1%
Cc1cc(N)ccc1-c1cc2ccccc2oc1=O	17*	·	-1%	3%	-3%	-4%
COc1ccc(CCNC(=O)C/C(C)=N/NC(=O)c2ccc(Cl)cc2Cl)cc1OC	9	9	-8%	3%	-1%	5%
O=C(CSc1ccc2ccccc2n1)N/N=C/c1ccccc1O	32*	60*	-9%	0%	-9%	-6%
Cc1ccc(-c2cc(-c3ccccc3[N+](=O)[O-])[nH]n2)c(O)c1	31*	75*	1%	-10%	2%	-8%
CN1CCN(c2ncc3ncc(=O)n(CCC#N)c3n2)CC1	·	·	·	·	·	-8%
Cc1ccccc1C=O	·	·	4%	0%	·	·
O=C(CSc1cccc2cccnc12)N/N=C/c1ccc(O)cc1	-2	-13	-2%	1%	1%	-28%
COc1cccc(-c2csc(N3CCN(C(=S)Nc4ccccc4)CC3)n2)c1	1	-4	7%	1%	2%	-2%
CN(c1ccc(C(=O)NCCCn2ccnc2)cc1)S(C)(=O)=O	-1	-3	0%	-25%	0%	-18%
CCOc1ccc(N2Cc3ccccc3C2)cc1	39*	116	-2%	5%	-23%	?
CCc1ccc(-c2nc3cc(NC(=O)c4cc5ccccc5cc4OC)ccc3o2)cc1	·	·	2%	·	·	·
COc1cccc(OC)c1C(=O)Nc1cccc(C(C)=O)c1	-1	1	1%	11%	3%	-3%
Cc1cc(C)cc(NC(=O)c2ccc3oc(=O)c(S(=O)(=O)c4ccc(F)cc4)cc3c2)c1	·	·	-1%	·	·	·
CCOc1ccc(C(=O)Nc2cc(-c3nc4ccccc4[nH]3)ccc2Cl)cc1[N+](=O)[O-]	27*	-4	6%	3%	2%	-6%
Cc1occc1C(=O)NNC(=O)Nc1ccc(Cl)c(Cl)c1	13*	22	?	-2%	1%	6%
Cc1ccccc1COc1ccc(-c2nn[nH]n2)cc1	27*	32*	-15%	7%	-3%	?
CCOC(=O)CN1N=C(/C=C/c2ccccc2)CCC1=O	·	·	5%	0%	·	·
O=C(c1cccs1)c1no[n+]([O-])c1C(=O)c1cccs1	9	24	-13%	28µM*	21%	4µM*
Cc1ccc(OCc2nc3ccccc3n2Cc2ccccc2Cl)cc1	·	·	-2%	·	·	·
Cc1ccc(-c2nc(-c3ccncc3)no2)cc1Cl	28*	61*	-3%	-2%	2%	21%
Cc1ccc(NC(=O)c2c3c(nc4ccccc24)C(=O)N(C2CCCCC2)C3)cc1F	·	·	-1%	·	·	·
COc1ccc(-c2nnc(SCC(=O)c3cc(C)n(Cc4cccs4)c3C)o2)cc1	-1	23	2%	-15%	4%	-8%
SMILES	CHX counter	Shiga inhibitor	TbPYK inhibitor	RE007 growth inh	LmPK inh	Giardia FBPA inh
Cc1cc(-c2cc(-c3ccccc3)on2)nc(NC2CCCC2)n1	21	34*	4%	-4%	3%	2%
CCCCC(=O)Nc1nnc(C)s1	-7	-2	0%	-1%	-4%	3%
COc1cccc2c1cc1c(=O)n(CC(=O)N3CCN(c4ccccc4F)CC3)nc(C)n12	·	·	5%	·	·	·
CCOc1ccccc1NC(=O)N1CCc2ccccc2C1	19*	22	-4%	1%	1%	·
CCOc1ccccc1N(CC)C(=O)Cn1ncc2c1-c1ccccc1OC2	·	·	0%	·	·	·
Cc1cccc(NC(=O)c2ccc3nc(N4CCOCC4)sc3c2)c1C	10	16*	-4%	-10%	1%	11%
COc1ccc(/C=N/OC(=O)Nc2ccccc2OC)cc1	42*	94*	-2%	6%	?	0%
O=C(/C=C/c1ccccc1)Nc1cccc(S(=O)(=O)Nc2ccccc2F)c1	10	39*	?	·	-1%	0%
Cc1oc(-c2cccc(C(F)(F)F)c2)nc1CN1CCOCC1	26*	54*	-1%	13%	2%	6%
CCOc1cccc(NC(=O)C(Cc2cccs2)c2nn[nH]n2)c1 (configuration not stated)	2	-4	·	-8%[3.69 µM]	1%	-8%
Cc1cc(N)n(-c2nc(-c3cccnc3)nc3ccccc23)n1	33*	64*	0%	-19%	8%	1%
CCn1c(SCc2nc(-c3ccc(OC)c(OC)c3)no2)nnc1-c1cccs1	15*	7	4%	8%	0%	-4%
COc1ccccc1N1CCN(C(=O)Cc2ccc(Cl)cc2)CC1	17*	31	-4%	7%	1%	6%
CC(C)(C)NC(=O)Cn1nnc(-c2ccc(Cl)cc2)n1	-2	16	-2%	3%	-1%	6%
Cc1ccc(NC(=O)c2ccco2)cc1C	37*	84*	?	?	?	-2%
CC(C)N(C(=O)CSc1cn(CC(=O)N2CCCCCC2)c2ccccc12)C(C)C	·	·	-27%	·	·	·
CCC(=O)Nc1cccc(-c2nnc(SCC(=O)c3ccccc3)n2C)c1	36*	81*	?	3%	?	-10%
COc1ccc(C2CC(c3ccccc3)=NN2c2ccc(C(N)=O)cc2)cc1 (configuration not stated)	-2	-5	0%	-8%	3%	10%
COc1ccc(CN=C(C)c2c(C(F)(F)F)[nH]n(-c3nc4ccccc4s3)c2=O)cc1	42*	122*	3%	-23%	3%	-12%
O=C(c1cccs1)N1CCn2c1nc1ccccc12	41*	56*	-15%	-7%	?	8%
CCOC(=O)c1cc(S(=O)(=O)N2CCN(c3ccc(C(C)=O)cc3)CC2)[nH]n1	·	·	3%	·	·	·
CCCCCCCCNC(=O)/C(C#N)=C/c1ccc2c(c1)OCCO2	2	15	2%	14%	3%	5%

Screening data as filed in PubChem BioAssay.
